# Source: PubChem BioAssay (EPA / NIEHS)
# Results filed as inconclusive are left out. Active and inactive are the calls of the source. How the source made its calls, unless noted: active means hit-call score of the fitted dose curve at least 0.9, where 1 is the maximum; inconclusive means response in the unintended direction; inactive means score below 0.9.
# Assays:
# [1] = biological target: mouse Estrogen Receptor alpha (Era), Esr1 (gene 13982) (UniProt P19785); test: NVS_NR_mERa: NovaScreen (NVS) Nuclear Receptor Binding Assay for mouse Estrogen Receptor alpha (Era) (AID 2283378);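 further: hit means loss of bound radioligand signal relative to DMSO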
# How it was run: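 Filter radiodetection of radioligand displacement from extracted receptor protein, measured 18 h post-dose. Single 25 uM concentration in duplicate initially, with concentration-series follow-up. Binding loss fitted relative to DMSO.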
# [2] = biological target: Estrogen receptor (Homo sapiens) (UniProt P03372); test: OT_ERa_GFPERaERE_0120: Odyssey Thera (OT) 2-hour HeLa Transcription Induction Assay for Estrogen Receptor (AID 2283382)
# How it was run: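 HeLa cells were dosed for 2 h, then GFP reporter induction was quantified by fluorescence microscopy with high-content image analysis. Gain of signal fitted against DMSO baseline.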
# [3] = biological target: rat Serotonin Transporter (SERT), Slc6a4 (gene 25553) (UniProt P31652); test: NVS_TR_rSERT: NovaScreen (NVS) Transporter Assay for rat Serotonin Transporter (SERT) (AID 2283375)
# How it was run: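 Radioligand binding with competitive displacement on rat forebrain membrane preparations, counted by filtration and scintillation after 1 h. Primary single-point duplicates at 25 uM; active chemicals followed up in concentration-response. DMSO served as baseline.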
# [4] = biological target: Estrogen receptor (Homo sapiens) (UniProt P03372); test: OT_ERa_GFPERaERE_0480: Odyssey Thera (OT) 8-hour HeLa Transcription Induction Assay for Estrogen Receptor (AID 2283381; active means hit-call score of the fitted dose curve at least 0.9, where 1 is the maximum; inactive means score below 0.9)
# How it was run: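 HeLa cells expressing GFP reporter under estrogen response element, imaged 8 h after dosing. GFP induction quantified by high-content fluorescence microscopy image analysis; gain of signal fitted versus DMSO.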
# [5] = test system: rat Norepinephrine Transporter (NET), gene 83511; test: NVS_TR_rNET: NovaScreen (NVS) Transporter Assay for rat Norepinephrine Transporter (NET) (AID 2283373)
# How it was run: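 Rat forebrain membranes; radioligand binding measured by filter-based scintillation counting 1 hour after dosing. Loss of specific binding versus DMSO baseline scored; primary screen in duplicate at 25 uM, actives followed up in concentration series.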
# [6] = biological target: human Dopamine Transporter (DAT), SLC6A3 (gene 6531) (UniProt Q01959); test: NVS_TR_hDAT: NovaScreen (NVS) Transporter Assay for human Dopamine Transporter (DAT) (AID 2283374);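 further: activity means loss of bound radioligand signal relative to DMSO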
# How it was run: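 Cell-free radioligand binding to extracted human DAT protein, read 1 h after dosing by filter-based scintillation counting. Loss of specific binding scored against DMSO baseline; primary screen in duplicate at 25 uM, actives then run in concentration series.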
# [7] = biological target: Estrogen receptor beta (Homo sapiens) (UniProt Q92731); test: OT_ER_ERbERb_1440: Odyssey Thera (OT) 24-hour HEK293T Protein-Complementation Assay for Estrogen Receptor-beta/-beta Homodimer (AID 2283380);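 further: fluorescence gain from ER beta LBD homodimer complementation read by laser scanning cytometry; scored as signal increase over DMSO baseline for both agonists and antagonists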
# How it was run: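 HEK293T cells stably expressing human ER-beta LBD (aa 310-547) PCA homodimer pair, dosed 24 h; formaldehyde-fixed, Draq5-stained. Readout: increase in nuclear (agonist) or nuclear plus cytoplasmic (antagonist) fluorescence intensity versus DMSO, gain-of-signal fitting.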
# [8] = biological target: human Norepinephrine Transporter (NET), SLC6A2 (gene 6530) (UniProt P23975); test: NVS_TR_hNET: NovaScreen (NVS) Transporter Assay for human Norepinephrine Transporter (NET) (AID 2283377);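 further: cell-free membrane protein extracted from CHO cells expressing human NET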
# How it was run: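 Radioligand binding to human NET in cell-free CHO-derived protein preparations, read by filter-based scintillation counting 1 hour after dosing. Loss of signal versus DMSO baseline indicated displacement; primary screening in duplicate at 25 uM, actives then titrated.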
# [9] = biological target: Agonist Androgen Response Element (ARE), AR (gene 367) (UniProt P10275); test: OT_AR_ARELUC_AG_1440: Odyssey Thera (OT) 24-hour CHO-K1 Luciferase Assay for Agonist Androgen Response Element (ARE) (AID 2283379)
# How it was run: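 Seed CHO-K1 cells; dose compounds for 24 h; add D-luciferin plus ATP in PBS; read luminescence. Signal increase relative to vehicle defines agonist activity, with at least 3 replicate wells per sample.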
# [10] = biological target: Bile acid receptor (Homo sapiens) (UniProt Q96RI1); test: OT_FXR_FXRSRC1_0480: Odyssey Thera (OT) 8-hour HEK293T Protein-Complementation Assay for Farnesoid X receptor/SRC-1 Co-activator (AID 2283383)
# How it was run: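 HEK293T protein-fragment complementation assay: FXR and SRC-1 coactivator are fused to reporter fragments, and their interaction restores a fluorescent reporter. Readout was taken 8 h after dosing, with gain of signal fit relative to DMSO.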
# mouse Estrogen Receptor alpha (Era), Esr1 (gene 13982), sequence (P19785 whole entry, looked up): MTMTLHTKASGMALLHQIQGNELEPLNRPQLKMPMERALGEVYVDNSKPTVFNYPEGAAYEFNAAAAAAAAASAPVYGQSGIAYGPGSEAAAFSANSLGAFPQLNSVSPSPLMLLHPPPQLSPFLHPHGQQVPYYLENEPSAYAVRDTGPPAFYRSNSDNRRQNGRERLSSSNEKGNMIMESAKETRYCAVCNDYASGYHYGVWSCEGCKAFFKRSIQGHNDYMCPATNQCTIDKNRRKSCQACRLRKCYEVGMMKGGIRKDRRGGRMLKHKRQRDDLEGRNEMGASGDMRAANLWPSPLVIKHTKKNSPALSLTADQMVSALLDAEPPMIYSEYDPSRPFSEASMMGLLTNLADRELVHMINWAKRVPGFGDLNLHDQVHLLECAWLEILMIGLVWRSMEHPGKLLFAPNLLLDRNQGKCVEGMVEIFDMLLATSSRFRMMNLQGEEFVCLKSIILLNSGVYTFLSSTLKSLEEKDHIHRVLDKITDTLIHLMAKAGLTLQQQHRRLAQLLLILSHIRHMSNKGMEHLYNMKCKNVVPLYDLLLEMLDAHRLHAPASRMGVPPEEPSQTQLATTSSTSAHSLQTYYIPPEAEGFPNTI
# Agonist Androgen Response Element (ARE), AR (gene 367), sequence (P10275 whole entry, looked up): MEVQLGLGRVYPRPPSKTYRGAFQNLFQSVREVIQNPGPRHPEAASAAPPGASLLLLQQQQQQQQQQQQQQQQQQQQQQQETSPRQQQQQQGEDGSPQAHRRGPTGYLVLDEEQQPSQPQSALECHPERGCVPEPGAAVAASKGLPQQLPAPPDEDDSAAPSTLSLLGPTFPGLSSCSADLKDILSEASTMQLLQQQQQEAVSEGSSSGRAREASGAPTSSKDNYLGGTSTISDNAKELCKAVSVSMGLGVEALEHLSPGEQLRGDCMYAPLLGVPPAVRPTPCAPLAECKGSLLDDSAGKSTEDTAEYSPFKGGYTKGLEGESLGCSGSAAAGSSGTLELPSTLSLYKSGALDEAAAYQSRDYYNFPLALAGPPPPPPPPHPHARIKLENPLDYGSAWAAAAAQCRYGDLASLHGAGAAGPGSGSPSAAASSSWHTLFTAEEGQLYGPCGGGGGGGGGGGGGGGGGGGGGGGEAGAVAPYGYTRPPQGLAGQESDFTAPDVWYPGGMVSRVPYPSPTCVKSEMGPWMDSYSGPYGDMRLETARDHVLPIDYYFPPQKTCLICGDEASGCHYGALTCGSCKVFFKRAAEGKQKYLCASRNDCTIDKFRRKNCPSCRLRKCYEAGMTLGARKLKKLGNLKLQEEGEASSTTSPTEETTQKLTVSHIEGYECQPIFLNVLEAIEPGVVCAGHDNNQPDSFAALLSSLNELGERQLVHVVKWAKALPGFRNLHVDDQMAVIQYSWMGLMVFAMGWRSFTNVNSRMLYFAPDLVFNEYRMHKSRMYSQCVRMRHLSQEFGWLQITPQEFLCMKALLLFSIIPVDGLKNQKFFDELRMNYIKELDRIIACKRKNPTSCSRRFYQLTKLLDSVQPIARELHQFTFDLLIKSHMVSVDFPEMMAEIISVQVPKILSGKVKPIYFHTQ
# human Norepinephrine Transporter (NET), SLC6A2 (gene 6530), sequence (P23975 whole entry, looked up): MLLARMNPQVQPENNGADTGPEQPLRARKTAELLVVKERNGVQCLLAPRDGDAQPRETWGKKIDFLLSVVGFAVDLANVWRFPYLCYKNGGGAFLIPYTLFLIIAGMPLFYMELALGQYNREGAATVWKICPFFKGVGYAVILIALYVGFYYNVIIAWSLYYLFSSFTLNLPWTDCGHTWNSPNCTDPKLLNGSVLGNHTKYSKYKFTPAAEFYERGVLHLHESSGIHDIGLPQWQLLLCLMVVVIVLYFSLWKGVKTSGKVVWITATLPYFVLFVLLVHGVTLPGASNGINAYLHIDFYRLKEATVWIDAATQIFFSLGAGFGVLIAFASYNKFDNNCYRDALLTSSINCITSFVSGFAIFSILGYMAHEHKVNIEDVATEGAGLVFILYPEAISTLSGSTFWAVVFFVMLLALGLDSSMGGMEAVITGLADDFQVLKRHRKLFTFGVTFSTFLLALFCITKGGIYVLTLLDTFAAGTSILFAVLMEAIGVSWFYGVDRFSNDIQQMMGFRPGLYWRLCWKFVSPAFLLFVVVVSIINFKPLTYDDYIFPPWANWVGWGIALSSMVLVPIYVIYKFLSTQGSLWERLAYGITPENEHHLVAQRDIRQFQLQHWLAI
# human Dopamine Transporter (DAT), SLC6A3 (gene 6531), sequence (Q01959 whole entry, looked up): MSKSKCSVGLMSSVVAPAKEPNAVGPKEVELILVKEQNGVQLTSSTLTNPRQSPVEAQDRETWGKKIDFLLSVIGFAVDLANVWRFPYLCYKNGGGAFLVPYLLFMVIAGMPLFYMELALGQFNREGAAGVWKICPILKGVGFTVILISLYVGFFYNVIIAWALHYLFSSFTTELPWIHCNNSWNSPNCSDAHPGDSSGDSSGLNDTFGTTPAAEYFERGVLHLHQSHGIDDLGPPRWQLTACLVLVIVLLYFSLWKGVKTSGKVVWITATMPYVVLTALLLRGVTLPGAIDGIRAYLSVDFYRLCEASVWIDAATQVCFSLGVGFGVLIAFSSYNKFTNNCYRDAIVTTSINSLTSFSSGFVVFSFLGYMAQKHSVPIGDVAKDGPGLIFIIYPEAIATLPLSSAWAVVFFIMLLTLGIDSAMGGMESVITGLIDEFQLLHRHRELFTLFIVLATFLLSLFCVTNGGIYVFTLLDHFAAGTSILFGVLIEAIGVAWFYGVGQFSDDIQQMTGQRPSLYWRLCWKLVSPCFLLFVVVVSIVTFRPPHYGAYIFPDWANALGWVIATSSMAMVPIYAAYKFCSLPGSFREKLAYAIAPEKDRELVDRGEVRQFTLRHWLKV
# Estrogen receptor (Homo sapiens), sequence (P03372 whole entry, looked up): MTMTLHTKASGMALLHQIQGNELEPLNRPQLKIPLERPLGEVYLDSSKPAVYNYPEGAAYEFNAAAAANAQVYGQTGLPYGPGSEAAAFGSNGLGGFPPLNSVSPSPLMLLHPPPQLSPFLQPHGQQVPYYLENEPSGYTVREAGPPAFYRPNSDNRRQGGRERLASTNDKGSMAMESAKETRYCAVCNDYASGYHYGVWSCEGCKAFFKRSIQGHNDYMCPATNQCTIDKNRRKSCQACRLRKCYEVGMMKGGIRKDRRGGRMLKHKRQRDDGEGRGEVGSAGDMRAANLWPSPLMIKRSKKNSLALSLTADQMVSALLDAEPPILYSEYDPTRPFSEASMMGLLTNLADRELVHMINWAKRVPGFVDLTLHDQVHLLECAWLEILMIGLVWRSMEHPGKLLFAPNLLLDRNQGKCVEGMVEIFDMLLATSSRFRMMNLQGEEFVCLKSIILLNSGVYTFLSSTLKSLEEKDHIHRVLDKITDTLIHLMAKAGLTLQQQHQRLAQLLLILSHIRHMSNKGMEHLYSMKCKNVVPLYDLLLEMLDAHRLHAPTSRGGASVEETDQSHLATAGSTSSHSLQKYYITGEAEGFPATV
# Bile acid receptor (Homo sapiens), sequence (Q96RI1 whole entry, looked up, the tested form may be a part): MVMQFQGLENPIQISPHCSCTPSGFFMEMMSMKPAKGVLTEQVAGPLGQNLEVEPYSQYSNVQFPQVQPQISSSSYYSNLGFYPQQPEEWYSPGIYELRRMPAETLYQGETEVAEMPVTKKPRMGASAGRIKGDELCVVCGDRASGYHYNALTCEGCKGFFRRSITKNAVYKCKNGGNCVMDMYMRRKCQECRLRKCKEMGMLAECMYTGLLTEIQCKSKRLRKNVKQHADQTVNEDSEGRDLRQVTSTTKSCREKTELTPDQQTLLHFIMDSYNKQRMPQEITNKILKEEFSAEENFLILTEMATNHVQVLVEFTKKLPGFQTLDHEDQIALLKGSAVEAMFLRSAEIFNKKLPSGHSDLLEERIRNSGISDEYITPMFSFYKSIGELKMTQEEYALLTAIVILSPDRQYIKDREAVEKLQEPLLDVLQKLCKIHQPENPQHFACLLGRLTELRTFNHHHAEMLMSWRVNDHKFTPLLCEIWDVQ
# rat Serotonin Transporter (SERT), Slc6a4 (gene 25553), sequence (P31652 whole entry, looked up): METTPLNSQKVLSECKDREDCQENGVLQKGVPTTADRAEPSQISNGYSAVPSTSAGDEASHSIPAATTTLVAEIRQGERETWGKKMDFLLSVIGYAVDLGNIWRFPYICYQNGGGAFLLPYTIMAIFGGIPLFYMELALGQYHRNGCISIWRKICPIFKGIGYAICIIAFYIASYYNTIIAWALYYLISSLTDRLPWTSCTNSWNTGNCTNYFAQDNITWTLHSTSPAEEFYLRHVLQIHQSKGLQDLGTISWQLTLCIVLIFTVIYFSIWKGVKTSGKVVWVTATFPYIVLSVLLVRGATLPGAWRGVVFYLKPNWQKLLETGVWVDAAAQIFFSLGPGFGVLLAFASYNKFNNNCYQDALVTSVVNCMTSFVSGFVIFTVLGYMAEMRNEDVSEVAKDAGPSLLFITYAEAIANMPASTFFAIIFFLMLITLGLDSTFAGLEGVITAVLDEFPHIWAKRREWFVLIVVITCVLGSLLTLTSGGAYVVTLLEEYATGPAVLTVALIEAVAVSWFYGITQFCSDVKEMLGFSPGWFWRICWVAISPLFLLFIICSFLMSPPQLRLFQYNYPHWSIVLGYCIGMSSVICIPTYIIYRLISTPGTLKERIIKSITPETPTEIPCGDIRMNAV
# Estrogen receptor beta (Homo sapiens), sequence (Q92731 whole entry, looked up, the tested form may be a part): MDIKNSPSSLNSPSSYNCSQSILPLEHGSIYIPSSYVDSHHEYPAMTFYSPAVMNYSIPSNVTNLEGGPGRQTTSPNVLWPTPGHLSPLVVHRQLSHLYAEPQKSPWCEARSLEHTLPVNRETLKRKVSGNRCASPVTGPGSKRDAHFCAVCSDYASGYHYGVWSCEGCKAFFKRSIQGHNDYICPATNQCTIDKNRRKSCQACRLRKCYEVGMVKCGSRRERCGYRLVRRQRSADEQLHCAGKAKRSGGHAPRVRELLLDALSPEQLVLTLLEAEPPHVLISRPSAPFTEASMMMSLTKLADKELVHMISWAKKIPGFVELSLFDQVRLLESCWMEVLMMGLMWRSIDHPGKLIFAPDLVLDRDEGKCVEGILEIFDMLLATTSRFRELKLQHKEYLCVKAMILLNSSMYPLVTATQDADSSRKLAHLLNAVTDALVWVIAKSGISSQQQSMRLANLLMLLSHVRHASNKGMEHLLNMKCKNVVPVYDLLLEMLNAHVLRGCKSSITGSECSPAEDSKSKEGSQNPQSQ
smiles,measurement,setting,value
C[C@]12C=CC(=O)C=C1CC[C@H]1[C@@H]3C[C@@H](O)[C@](O)(C(=O)CO)[C@@]3(C)C[C@H](O)[C@@]12F,outcome,[1],inactive
same,outcome,[2],inactive
O=S(=O)(O)c1ccc(N=Nc2c(O)ccc3cc(S(=O)(=O)O)ccc23)cc1,outcome,[3],inactive
same,outcome,[4],inactive
same,outcome,[2],inactive
O=c1[nH]cnc2c1ncn2[C@H]1CC[C@@H](CO)O1,outcome,[5],inactive
same,outcome,[4],inactive
O=C(NO)C1(NS(=O)(=O)c2ccc(Oc3ccc(F)cc3)cc2)CCOCC1,AC50,[6],8.77 µM (active)
same,outcome,[7],inactive
CCc1ccc(O)c(C(C)(C)C)c1,outcome,[1],inactive
same,outcome,[7],inactive
CCCC(CCC)C(=O)O,outcome,[1],inactive
CCCCCCCCCCCCCCCCOS(=O)(=O)O,AC50,[8],19.6 µM (active)
same,AC50,[1],7.04 µM (active)
same,outcome,[9],inactive
same,outcome,[7],inactive
same,outcome,[2],inactive
same,outcome,[10],inactive
CCN(CC)C(=S)SSC(=S)N(CC)CC,AC50,[6],10.4 µM (active)
same,AC50,[8],0.344 µM (active)
same,outcome,[9],inactive
same,outcome,[7],inactive
same,AC50,[4],92.5 µM (active)
same,outcome,[10],inactive
NC(=O)N1c2ccccc2C=Cc2ccccc21,outcome,[1],inactive
same,outcome,[7],inactive
Cc1ccc(S(=O)(=O)NC(=O)NN2CCCCCC2)cc1,outcome,[3],inactive
same,outcome,[7],inactive
c1ccc2cc3ccccc3cc2c1,AC50,[8],6.95 µM (active)
same,outcome,[7],inactive
same,outcome,[4],inactive
same,outcome,[10],inactive
Cc1cccc(O)c1C,outcome,[1],inactive
same,outcome,[7],inactive
same,outcome,[2],inactive
same,outcome,[10],inactive
CC(C)CCCCCCOC(=O)C1CCCCC1C(=O)OCCCCCCC(C)C (stereo unspecified),outcome,[1],inactive
same,outcome,[7],inactive
same,outcome,[10],inactive
COS(C)(=O)=O,outcome,[1],inactive
same,outcome,[4],inactive
CCCOc1ccc(S(=O)(=O)N2CCN(CC)CC2)cc1-c1nc2c(CC)n(Cc3ccccn3)nc2c(=O)[nH]1,AC50,[6],25 µM (active)
same,outcome,[3],inactive
same,outcome,[7],inactive
same,outcome,[2],inactive
same,outcome,[10],inactive
CNC(C)=O,outcome,[8],inactive
same,outcome,[7],inactive
same,outcome,[2],inactive
C=CCc1cc(S(=O)(=O)c2ccc(O)c(CC=C)c2)ccc1O,AC50,[6],7.48 µM (active)
same,AC50,[8],6.96 µM (active)
same,AC50,[1],14.6 µM (active)
same,outcome,[7],inactive
CCCCCCCCCC,outcome,[6],inactive
same,outcome,[3],inactive
same,outcome,[7],inactive
same,outcome,[4],inactive
same,outcome,[10],inactive
CC(C)c1nnc2ccc(-c3ocnc3-c3cc(F)ccc3F)cn12,outcome,[6],inactive
same,outcome,[7],inactive
same,outcome,[10],inactive
Cc1nccn1-c1ccc(Sc2cccc(C3(C(N)=O)CCOCC3)c2)cc1,AC50,[6],6.99 µM (active)
same,AC50,[7],31.9 µM (active)
same,AC50,[10],4.07 µM (active)
CCCCCCCCN(C)C,AC50,[3],12.5 µM (active)
same,outcome,[2],inactive
OC[C@H]1O[C@@H]2O[C@H]3[C@H](O)[C@@H](O)[C@@H](O[C@H]4[C@H](O)[C@@H](O)[C@@H](O[C@H]5[C@H](O)[C@@H](O)[C@@H](O[C@H]6[C@H](O)[C@@H](O)[C@@H](O[C@H]7[C@H](O)[C@@H](O)[C@@H](O[C@H]1[C@H](O)[C@H]2O)O[C@@H]7CO)O[C@@H]6CO)O[C@@H]5CO)O[C@@H]4CO)O[C@@H]3CO,AC50,[1],10.3 µM (active)
same,outcome,[7],inactive
same,outcome,[4],inactive
Cc1ncc([C@@H](CCCCCCc2ccc3c(n2)NCCC3)CC(=O)O)cn1,outcome,[7],inactive
same,outcome,[4],inactive
OC(Cn1cncn1)(Cn1cncn1)c1ccc(F)cc1F,outcome,[7],inactive
same,outcome,[2],inactive
OC[C@H]1O[C@@](CO)(O[C@H]2O[C@H](CO)[C@@H](O)[C@H](O)[C@H]2O)[C@@H](O)[C@@H]1O,outcome,[7],inactive
same,outcome,[4],inactive
same,outcome,[2],inactive
CCCCCCOC(=O)CC(CC(=O)OCCCCCC)(OC(=O)CCC)C(=O)OCCCCCC,outcome,[7],inactive
same,outcome,[2],inactive
CCOc1ccc2[nH]cc(C(=O)NCc3ccccc3)c(=O)c2n1,outcome,[7],inactive
same,outcome,[2],inactive
same,outcome,[10],inactive
O=C(O)c1cccc(C(=O)O)c1,outcome,[10],inactive
C[C@@H](Oc1ccc(CNC(=O)c2cccnc2Oc2ccc3c(c2)OCO3)c(F)c1)C(=O)O,outcome,[7],inactive
same,outcome,[4],inactive
same,outcome,[10],inactive
COc1cc2c(c(OC)c1OC)-c1ccc(OC)c(=O)cc1[C@@H](NC(C)=O)CC2,outcome,[9],inactive
same,outcome,[7],inactive
same,AC50,[10],0.0869 µM (active)
CCCCCCCC1CCC(=O)O1 (stereo unspecified),outcome,[7],inactive
same,outcome,[4],inactive
same,outcome,[2],inactive
CCCCCOC(C)=O,outcome,[4],inactive
CC(C)CC(C)O (stereo unspecified),outcome,[7],inactive
same,outcome,[4],inactive
same,outcome,[2],inactive
same,outcome,[10],inactive
Cn1c(=O)c2[nH]cnc2n(C)c1=O,outcome,[10],inactive
c1ccc2ncccc2c1,outcome,[4],inactive
same,outcome,[2],inactive
NC(=O)N(O)[C@@H]1COc2cc(OCc3ccccc3)ccc21,outcome,[7],inactive
same,outcome,[2],inactive
same,outcome,[10],inactive
COCc1nnc(-c2ccc[n+]([O-])c2)n1-c1c(Cl)c(Cl)cc2[nH]c(=O)c(=O)[nH]c12,outcome,[7],inactive
same,outcome,[10],inactive
OCCNCCO,outcome,[4],inactive
same,outcome,[2],inactive
O=C1CN(N=Cc2ccc([N+](=O)[O-])o2)C(=O)N1,outcome,[7],inactive
same,outcome,[4],inactive
NC(=O)NN=Cc1ccc([N+](=O)[O-])o1,outcome,[7],inactive
same,outcome,[4],inactive
same,outcome,[2],inactive
CCc1cccc(CC)c1N,outcome,[9],inactive
same,outcome,[7],inactive
same,outcome,[2],inactive
O=S1(=O)CCCO1,AC50,[7],17.5 µM (active)
same,outcome,[4],inactive
O=C(O)[C@H](O)[C@@H](O)C(=O)O,outcome,[7],inactive
same,outcome,[4],inactive
same,outcome,[2],inactive
same,outcome,[10],inactive
CCCCCCCC/C=C\CCCCCCCC(=O)OC[C@@H](O)[C@H]1OC[C@H](O)[C@H]1O,outcome,[7],inactive
same,outcome,[2],inactive
OCC(CO)(CO)CO,outcome,[7],inactive
O=C(O)c1ccc2c(c1)nc(C(=O)NC1CCN(C3CC3)CC1)n2Cc1cc(-c2ccc(Cl)s2)on1,outcome,[7],inactive
same,outcome,[10],inactive
Cc1nc(-c2ccccn2)ncc1C(=O)Nn1cc(C)c2cc(F)ccc21,outcome,[9],inactive
same,outcome,[7],inactive
same,outcome,[4],inactive
same,outcome,[2],inactive
CC(=O)c1ccccc1,outcome,[2],inactive
CCCCOC(=O)c1ccccc1,outcome,[9],inactive
same,outcome,[4],inactive
same,outcome,[2],inactive
CCCCN1C(=O)[C@@H]([C@H](O)C2CCCCC2)NC(=O)C12CCN(Cc1ccc(Oc3ccc(C(=O)O)cc3)cc1)CC2,outcome,[7],inactive
same,outcome,[2],inactive
CCCc1ccccc1,outcome,[7],inactive
CCCCCCCCCCCCCCO,outcome,[7],inactive
NNC(=O)c1ccncc1,outcome,[7],inactive
same,outcome,[4],inactive
O=C(O)CO,outcome,[7],inactive
Nc1ccn([C@@H]2O[C@H](CO)[C@@H](O)[C@@H]2O)c(=O)n1,outcome,[1],inactive
same,outcome,[10],inactive
NC(N)=O,outcome,[7],inactive
Cn1cc[nH]c1=S,outcome,[7],inactive
same,outcome,[4],inactive
same,outcome,[2],inactive
